# Source: PubChem BioAssay (NCI)
# About 83,000 compounds went through this panel and 20% of them were active in at least one assay; those are over-represented in the sample as a whole.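 In brief: 96-well plates, 48 h treatment, single concentration, percent growth endpoint.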 A number with no mark means an inactive call. The source made the active and inactive calls. The calls were made as follows: active = growth percent below 10; inactive = the rest.
# Legend:
# Experiment in all cases: NCI-60 one-dose screen, 48 h (100 = growth as untreated, 0 = no growth, -100 = all killed)
# Details in all cases: 10 µM
# SR leukemia = test system: SR leukemia
# RPMI-8226 leukemia = test system: RPMI-8226 leukemia
# OVCAR-8 ovarian = test system: OVCAR-8 ovarian
# OVCAR-5 ovarian = test system: OVCAR-5 ovarian
# OVCAR-4 ovarian = test system: OVCAR-4 ovarian
# SK-OV-3 ovarian = test system: SK-OV-3 ovarian
# IGROV1 ovarian = test system: IGROV1 ovarian
# OVCAR-3 ovarian = test system: OVCAR-3 ovarian
# HS 578T breast = test system: HS 578T breast
# NCI/ADR-RES ovarian = test system: NCI/ADR-RES ovarian
# T-47D breast = test system: T-47D breast
# BT-549 breast = test system: BT-549 breast
# MDA-MB-435 melanoma = test system: MDA-MB-435 melanoma
# SW-620 colon = test system: SW-620 colon
# MCF7 breast = test system: MCF7 breast
# HCT-116 colon = test system: HCT-116 colon
# HCC-2998 colon = test system: HCC-2998 colon
# KM12 colon = test system: KM12 colon
Structure (SMILES),growth (SR leukemia),growth (RPMI-8226 leukemia),growth (OVCAR-8 ovarian),growth (OVCAR-5 ovarian),growth (OVCAR-4 ovarian),growth (SK-OV-3 ovarian),growth (IGROV1 ovarian),growth (OVCAR-3 ovarian),growth (HS 578T breast),growth (NCI/ADR-RES ovarian),growth (T-47D breast),growth (BT-549 breast),growth (MDA-MB-435 melanoma),growth (SW-620 colon),growth (MCF7 breast),growth (HCT-116 colon),growth (HCC-2998 colon),growth (KM12 colon)
CCOc1cc(Br)c(C(C)NC(=O)c2cccc(OC)c2)cc1OCC (centres undefined),3.32% (active),36.3%,84.3%,88.7%,64.5%,96%,73.8%,74.8%,75.5%,94.4%,80.8%,87%,6.36% (active),85.7%,64.4%,56.2%,37.7%,84.1%
COCCNCC(O)Cn1c2ccc(Cl)cc2c2cc(Cl)ccc21 (centres undefined),-19.9% (active),-36.9% (active),-69.9% (active),-79.1% (active),-97.3% (active),52.7%,-38% (active),-46.3% (active),-12.3% (active),-6.15% (active),-15.8% (active),11.2%,-83.1% (active),2.98% (active),-64.8% (active),-5.18% (active),-30.1% (active),10.9%
O=C1/C(=C/c2ccc(O)cc2O)N=C2SCCCN12,89.8%,103%,97.5%,92.9%,97.1%,102%,101%,98.6%,105%,98.7%,85%,96.9%,99.2%,107%,108%,99.5%,119%,91.3%
Cc1ccc2c3c(cccc13)-c1ccccc1C2=O,94.1%,97.8%,94.2%,113%,105%,92.1%,94%,108%,94%,99%,84.9%,106%,98.9%,93%,96.6%,86.4%,89%,54.4%
CCc1cc2n(n1)-c1ncc(C(=O)OC)cc1Oc1ccccc1-2,93.9%,93.3%,97.8%,105%,100%,102%,97%,106%,97%,103%,75.8%,111%,103%,106%,97.4%,90.5%,114%,102%
CCOc1ccc2c(c1)CC[C@@H]1[C@@H]2CC[C@]2(C)[C@@H](O)[C@@H](O)C[C@@H]12,88.5%,92.9%,95.1%,95.7%,90.2%,113%,106%,118%,113%,107%,93.8%,119%,90.2%,95.9%,111%,104%,108%,106%
N#CCC1CCCC1,81.6%,97.2%,98.9%,105%,95.7%,104%,118%,121%,106%,101%,101%,112%,91.2%,104%,92.8%,99.8%,104%,110%
Cc1ccc(NS(=O)(=O)c2ccccc2)c(NS(=O)(=O)c2ccccc2)c1,117%,93.4%,105%,104%,97%,102%,107%,98%,91.1%,94.7%,101%,104%,106%,95.1%,104%,93.7%,106%,103%
Cc1cc(OI)c(C(C)C)cc1-c1cc(C(C)C)c(OI)cc1C,84.8%,103%,104%,94.4%,109%,92.4%,98%,108%,109%,102%,81.6%,111%,112%,113%,92.6%,101%,105%,101%
Cc1ccc(S(=O)(=O)Nc2cccc3[nH]c(C(F)(F)F)nc23)cc1,10.8%,-3.69% (active),31%,35.3%,36%,4.74% (active),51.4%,4.74% (active),24.4%,4.81% (active),47.2%,52%,-31.5% (active),18.6%,13.2%,23.8%,28.1%,21%
CCOC(=O)Nc1ccc2c(c1)C(=O)N(CCOC)c1ccccc1O2,17.5%,22.2%,52.8%,87.9%,62.1%,37.3%,57.8%,8.46% (active),44.4%,24.1%,30.5%,52.8%,-14.2% (active),32%,14.4%,24.4%,55.3%,23%
Cc1ccc(-n2c(-c3cc4c([nH]c5ccccc54)c(-c4cccc(O)c4)n3)n[nH]c2=S)cc1,-21.8% (active),-14.1% (active),0.787% (active),50.1%,26.4%,-14.5% (active),-3.48% (active),-36.1% (active),23.4%,61.7%,20.4%,-35.7% (active),1.24% (active),10.5%,2.88% (active),3.29% (active),-52.5% (active),5% (active)
COc1cc(-c2nc3ccc(C)cc3[nH]2)ccc1OCC(=O)N=Nc1c(O)[nH]c2ccccc12,-36.7% (active),-54% (active),-72.8% (active),-32.4% (active),-82.2% (active),-3.57% (active),-27.4% (active),-94.5% (active),-46.8% (active),87.5%,-61.2% (active),18.9%,-52.6% (active),-62.9% (active),-73.4% (active),-82.7% (active),-91.2% (active),-79.4% (active)
O=C(NNC(=O)c1ccncc1)Nc1ccc([N+](=O)[O-])cc1,91.9%,102%,105%,108%,108%,104%,120%,103%,107%,96.4%,90.8%,121%,94.1%,100%,109%,110%,106%,104%
COc1cc2c3c(cccc3c1)C(=O)N(CCN1CCCC1)C2=O,2.44% (active),12.2%,6.43% (active),34.1%,21.6%,34.1%,23.5%,0.462% (active),27.1%,13%,25.3%,49.4%,14.4%,9.75% (active),3.07% (active),6.66% (active),44.4%,21.3%
COc1ccc(C(=O)/C=C/c2cc(-c3ccc4c(c3)OCO4)n[nH]2)cc1OC,-5.36% (active),4.4% (active),47.4%,75.9%,59.9%,93.3%,44.1%,36.6%,79.3%,57.8%,43.8%,41.4%,73.5%,36.4%,27.2%,18.4%,91.3%,54.1%
CC(=O)n1nc(C(=O)OC(C)(C)C)c2cc(F)c(F)cc21,104%,89.1%,105%,104%,98.5%,114%,97.5%,96.8%,106%,98.3%,104%,119%,95.9%,94.1%,99.2%,95%,102%,90%
CCOC(=O)CSC(=S)SCC(=O)OCC,84.8%,95.4%,93%,107%,97.4%,98.2%,117%,122%,106%,106%,89.6%,106%,94.9%,135%,88.7%,99.1%,105%,100%
